The entries come from a sample that favours hits as a whole.
GIRK2 activator: activators of NPY4-receptor-primed GIRK2 channels, summary, cell-based, HEK293, thallium flux | HEK293 GIRK2/NPY4 cells, thallium flux fluorescence | activation (% efficacy), % for hits at 37.5 µM | 34,000 tested, under 10 active | G protein-activated inward rectifier potassium channel 2 (Homo sapiens), P48051;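 active = primary screen hit, no activity in plain HEK293 cells, and in GIRK2-only cells above 5% efficacy rising with concentration; inactive = the rest, including fluorescent compounds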;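 note: efficacy is normalized control-subtracted fluorescence 15 s after thallium addition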
Target sequence (P48051 whole entry, looked up): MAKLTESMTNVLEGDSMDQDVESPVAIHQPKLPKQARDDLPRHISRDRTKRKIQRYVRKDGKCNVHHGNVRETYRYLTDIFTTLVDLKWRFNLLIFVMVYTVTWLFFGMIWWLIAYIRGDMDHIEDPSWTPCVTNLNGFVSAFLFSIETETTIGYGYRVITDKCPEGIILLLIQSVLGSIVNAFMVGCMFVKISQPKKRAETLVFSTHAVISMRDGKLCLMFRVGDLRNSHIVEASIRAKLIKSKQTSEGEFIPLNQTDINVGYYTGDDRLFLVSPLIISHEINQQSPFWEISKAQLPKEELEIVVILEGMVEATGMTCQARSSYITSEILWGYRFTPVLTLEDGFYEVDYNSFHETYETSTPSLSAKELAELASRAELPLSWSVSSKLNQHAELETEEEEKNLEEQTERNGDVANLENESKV
GluA2 TARP mod: modulators of GluA2-stargazin AMPA receptor complexes, primary screen, cell-based, membrane potential dye. 40,000 compounds, 3.5% hits. HEK293 GluA2+stargazin, membrane potential dye (FDSS), glutamate EC50; hits were called plate by plate, in both directions. calls only at 30 µM. Voltage-dependent calcium channel gamma-2 subunit (Mus musculus) + Glutamate receptor 2 …;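 active = any of four per-well response measures lying three or more SD from its plate-wide compound average, in either direction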
* hit, by the source's call; ! = not confirmed by another sample.

`O=C(Nc1nc2cc3c(cc2s1)OCO3)c1ccno1` gave GIRK2 activator inactive and GluA2 TARP mod inactive.
For O=C(c1cc2ccccc2oc1=O)N1CCC(Cn2cnc3ccccc32)CC1 the results were GIRK2 activator inactive and GluA2 TARP mod inactive.
`CCCc1cc(N2CCN(CCO)CC2)n2nc(C)c(-c3ccccc3)c2n1` gave GIRK2 activator inactive and GluA2 TARP mod inactive.
Screening O=C(COc1ccc(Cl)cc1)N1CCC(c2ccsc2)CC1 returned GIRK2 activator inactive and GluA2 TARP mod inactive.
For Cn1c(=O)[nH]c(=O)c2c1nc(N1CCNCC1)n2CC(O)COc1ccc(Cl)cc1 (configuration not stated) the results were GluA2 TARP mod active.
For Cc1cccc(Cn2c(=O)c3c(nc4oc(-c5ccc(F)cc5)cn43)n(C)c2=O)c1 the results were GluA2 TARP mod inactive.
Screening Cc1c(C)n2c3c(=O)n(Cc4cccc(Cl)c4)c(=O)n(C)c3nc2n1CCN(C)C returned GIRK2 activator inactive and GluA2 TARP mod active.
Screening Cc1nnsc1C(=O)N1CCC(CNC(=O)Nc2cccc(Cl)c2)CC1 returned GIRK2 activator inactive and GluA2 TARP mod active.
`CCOC(=O)C1CCN(CC(O)COc2ccc(Br)cc2)CC1` (configuration not stated) gave GluA2 TARP mod inactive.
`O=S(=O)(Cc1ccccc1)NCC(c1ccco1)N1CCOCC1` (configuration not stated) gave GIRK2 activator inactive and GluA2 TARP mod inactive.
O=C1CC2(CCN(C(=O)c3ccc(-c4ccccc4)cc3)CC2)Oc2ccccc21 was read as GluA2 TARP mod inactive.
`Cc1nn(C(C)(C)C)c(OC(=O)c2ccccc2Br)c1S(=O)(=O)c1ccccc1` gave GluA2 TARP mod active.
Screening Cc1ccc(NC(=O)N2CCC3(CC2)NC(=O)N(Cc2ccc(Cl)cc2)C3=O)cc1F returned GIRK2 activator inactive and GluA2 TARP mod active.
Screening O=C(NCc1ccccc1)NCC(c1cccs1)N1CCOCC1 (configuration not stated) returned GIRK2 activator inactive and GluA2 TARP mod inactive.
For COc1ccc2c(CC(=O)Nc3ccccc3-c3ccccc3)cc(=O)oc2c1 the results were GIRK2 activator inactive and GluA2 TARP mod inactive.
Screening O=C(Nc1cccc(F)c1)C1CCCN(c2ccc(-n3ccnc3)nn2)C1 (configuration not stated) returned GIRK2 activator inactive and GluA2 TARP mod inactive.
Screening O=C(Nc1ccc2c(c1)N(C(=O)C1CC1)CC2)c1ccc(Cl)c(Cl)c1 returned GIRK2 activator inactive and GluA2 TARP mod active.
For CCOc1ccccc1NC(=O)Cn1nc(C(=O)Nc2ccc(C)cc2)ccc1=O the results were GIRK2 activator inactive and GluA2 TARP mod inactive.
Screening O=[N+]([O-])c1ccc(S(=O)(=O)NCC2COC3(CCCCC3)O2)cc1 (configuration not stated) returned GIRK2 activator inactive and GluA2 TARP mod inactive.
C=CCN1CC(c2nc3ccccc3n2Cc2ccc(C(C)(C)C)cc2)CC1=O (configuration not stated) was read as GluA2 TARP mod inactive.
CCC(=O)Nc1ccc(SCC(=O)N2CCCc3ccccc32)nn1 was read as GluA2 TARP mod inactive.
O=c1nc(SCc2ccc(Br)cc2)c2c(n1CC1CCCO1)CCCC2 (configuration not stated) was read as GIRK2 activator inactive and GluA2 TARP mod active.
Screening CSc1ccccc1NC(=O)C(=O)NCC1CCN(C)CC1 returned GIRK2 activator inactive and GluA2 TARP mod inactive.
For O=C(Cc1csc(NC(=O)c2ccc[nH]c2=O)n1)NCc1ccc2c(c1)OCO2 the results were GIRK2 activator inactive and GluA2 TARP mod inactive.
Cc1cc(C)c2c(n1)nn1c(N3CCCCC3)cc(C)nc21 was read as GIRK2 activator inactive and GluA2 TARP mod active.
`O=C(Nc1ccc(S(=O)(=O)Nc2nccs2)cc1)c1nc(-c2cnccn2)no1` gave GIRK2 activator inactive and GluA2 TARP mod active.
For Cn1nc(C2CCCN(C(=O)c3ccsc3)C2)n(-c2ccccc2)c1=O (configuration not stated) the results were GIRK2 activator inactive and GluA2 TARP mod inactive.
Cc1cc(N2CCN(CC#N)CC2)n2nc(C(F)(F)F)c(-c3ccccc3)c2n1 was read as GIRK2 activator inactive and GluA2 TARP mod inactive.
For Cc1ccc(-c2nnc(CN3CCC(Cc4ccccc4)CC3)o2)cc1 the results were GIRK2 activator inactive and GluA2 TARP mod active!.
O=C(Nc1ccc(CC(=O)N2CCC(O)CC2)cc1)c1ccc(Cl)s1 was read as GIRK2 activator inactive and GluA2 TARP mod inactive.
